HP1b chromo inh: HTS for Inhibitors of HP1-beta Chromodomain Interactions with Methylated Histone Tails | Chromobox protein homolog 1 (Homo sapiens), P83916 | Potency, µM (series often up to 114 µM), usual class: inhibitors | AlphaScreen HP1-beta / biotin-H3K9me3 peptide binding | 390,000 tested, 0.56% active; note: nearly all actives have a fitted effect of over 70% in size
Target sequence (P83916 whole entry, looked up): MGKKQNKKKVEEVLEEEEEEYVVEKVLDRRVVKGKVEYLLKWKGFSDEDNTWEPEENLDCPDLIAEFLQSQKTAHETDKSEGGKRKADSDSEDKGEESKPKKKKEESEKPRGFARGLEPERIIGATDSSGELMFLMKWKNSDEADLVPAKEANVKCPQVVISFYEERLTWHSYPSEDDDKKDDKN
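Compound inhibition of the preformed complex between 50 nM HP1-beta and 50 nM biotinylated H3K9me3 peptide was read by AlphaScreen. Buffer was PBS pH 7.4 with 0.01% Tween-20. Incubations ran 30 min at room temperature, with 10 ug/mL donor/acceptor beads.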
JMJD2A Tudor: qHTS Assay for Inhibitors of JMJD2A-Tudor Domain; Lysine-specific demethylase 4A (Homo sapiens), O75164; AlphaScreen JMJD2A-Tudor / H3K4me3 peptide binding; Potency, µM (doses to about 114 µM), hits mostly inhibitors; 390,000 tested, 4.4% active; note: nearly all actives have a fitted effect of over 50% in size
Sfp inh: qHTS Assay for Inhibitors of Bacillus subtilis Sfp phosphopantetheinyl transferase (PPTase) | 4'-phosphopantetheinyl transferase ffp (Bacillus subtilis), Q9F4F7 | Biochemical Sfp PPTase activity, qHTS | Potency, µM, hits mostly inhibitors | 310,000 tested, 3.5% active | AID 1490, 2009;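 note: the enzyme is Sfp with the accession as filed and its product quenches rhodamine fluorescence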
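Sfp 15 nM + cpd, 15 min RT; start w/ rhodamine-CoA 5 uM, BHQ-2-YbbR 12.5 uM (final); 50 mM Hepes pH 7.6, 10 mM MgCl2, 0.01% NP-40, 0.01% BSA; read 525/598 nm at 0 and 30 min.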
G9a inh: qHTS Assay for Inhibitors of Histone Lysine Methyltransferase G9a; Histone-lysine N-methyltransferase EHMT2 (Homo sapiens), Q96KQ7; G9a H3K9 monomethylation, AlphaScreen, 2 h; Potency, µM (series often up to 102 µM), actives largely listed as inhibitors; 350,000 tested, 8.8% active; AID 504332, 2011; note: nearly all actives have a fitted effect of over 75% in size
Target sequence (Q96KQ7 913-1193 limits assumed): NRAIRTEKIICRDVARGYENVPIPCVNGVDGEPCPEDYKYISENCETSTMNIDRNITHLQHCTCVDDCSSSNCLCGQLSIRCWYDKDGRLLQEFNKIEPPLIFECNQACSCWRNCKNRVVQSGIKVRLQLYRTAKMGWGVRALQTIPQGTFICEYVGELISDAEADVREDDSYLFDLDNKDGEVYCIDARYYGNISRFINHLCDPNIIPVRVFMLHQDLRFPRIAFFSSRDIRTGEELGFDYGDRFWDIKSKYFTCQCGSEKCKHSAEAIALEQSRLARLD
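Methyltransferase reactions run at room temperature for 2 h (20 nM enzyme, 500 nM biotin-H3K9 peptide, 20 uM SAM) after a 15 min compound preincubation; product detected by AlphaScreen beads and anti-H3K9me1 antibody.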
BAZ2B block: qHTS Assay for Inhibitors of BAZ2B; Bromodomain adjacent to zinc finger domain protein 2B (Homo sapiens), Q9UIF8; AlphaScreen BAZ2B-H3K14Ac peptide displacement; Potency, µM (titrated, usually from 114 µM), most hits filed as inhibitors; 360,000 tested, 4.4% active; note: nearly all actives have a fitted effect of over 60% in size
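Multi-concentration screen (max 110 uM) measuring displacement of acetylated histone H3 peptide from BAZ2B by AlphaScreen, using 50 nM protein, 50 nM peptide and 10 ug/mL streptavidin donor plus Ni-chelate acceptor beads.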
Each line names hits and unclear results; the compound was inactive in the other large screens; ! = repeats disagree. Only some compounds are listed: those with a hit (about 12% of all), similar ones and a draw of the others. Calls come from the whole dose curve; as a rule, active = well fitted curve in the direction sought with a large enough effect; inconclusive = small, poorly fitted or top-dose-only effect, or another doubt; inactive = no such curve, though single readings can be large; an effect the other way counts as inactive or inconclusive.

CCCN1Cc2cccc(C(=O)NC(CC(=O)OCC)c3ccc(C)cc3)c2C1=O (stereo not drawn)	none
COc1ccc(/C=C2\Oc3ccccc3C2=O)cc1	none (no result: Sfp inh, G9a inh, BAZ2B block)
CC1CN(C(=O)c2cc3c(=O)n4ccccc4nc3n2C)CC(C)O1 (stereo not drawn)	none
c1cc2c(cc1-c1csc(NNC3=NCCCCC3)n1)OCCO2	HP1b chromo inh inconclusive, G9a inh 6.31µM, BAZ2B block 35.5µM
CC1CCCC(C)N1C(=O)COC(=O)/C=C/c1ccc(Br)o1 (stereo not drawn)	HP1b chromo inh inconclusive, JMJD2A Tudor 20µM (no result: Sfp inh, G9a inh, BAZ2B block)
COc1cc(NC(=O)C2=C(N3CCOCC3)/C(=C\c3ccc(N(C)C)cc3)CCC2)cc(OC)c1OC	HP1b chromo inh inconclusive, JMJD2A Tudor 28µM, G9a inh inconclusive, BAZ2B block 40µM
C=CCn1c(SCC(=O)Nc2c(C)n(C)n(-c3ccccc3)c2=O)nc2ccccc2c1=O	none (no result: Sfp inh)
CSC1=C(C#N)C(c2ccc(C)cc2)C2=C(CCCC2=O)N1 (stereo not drawn)	none
Cc1noc(C)c1S(=O)(=O)N(CC(=O)NCCc1ccc(Cl)cc1)c1ccc(C(C)C)cc1	G9a inh 1µM (no result: Sfp inh, BAZ2B block)
COc1ccc(CN(C)CC(O)COc2ccc(-c3ccccc3)cc2)cc1OC (stereo not drawn)	HP1b chromo inh 50µM, JMJD2A Tudor 35µM, G9a inh 40µM, BAZ2B block 79µM
O=C(CSc1n[nH]c(-c2cccnc2)n1)OC1CCCCC1	JMJD2A Tudor 22µM
Cc1cc(C)nc(Nc2n[nH]c(COc3ccc4ccccc4c3)n2)n1	none (no result: G9a inh)
Cc1cc(=O)oc2c(C)c(OC(C)C(=O)NCCCn3ccnc3)ccc12 (stereo not drawn)	none
COc1cc(/C=C/C(=O)C2C(=O)C=C(C)OC2=O)cc(OC)c1O (stereo not drawn)	G9a inh 50.1µM, BAZ2B block 56.2µM
COc1ccccc1-c1cc(C(=O)NCCc2ccccc2)no1	JMJD2A Tudor inconclusive, Sfp inh inconclusive
Cc1nn(C)c(Cl)c1CN1CCN(C2CCCC2)C(CCO)C1 (stereo not drawn)	none (no result: G9a inh)
CCN(C(=O)C(C)N1C(=O)/C(=C/c2ccco2)SC1=S)C1CCS(=O)(=O)C1 (stereo not drawn)	HP1b chromo inh inconclusive, JMJD2A Tudor 56µM, Sfp inh 16µM, G9a inh 20µM, BAZ2B block 45µM
CCc1ccc(S(=O)(=O)NC(=S)Nc2ccccc2)cc1	Sfp inh 15.8µM, G9a inh 17.8µM
CC(=O)OCCc1c(C)nc2nc[nH]n2c1=O	G9a inh 50µM
Cc1c(N=C2C=CC(=O)c3ccccc32)c(=O)n(-c2ccccc2)n1C	HP1b chromo inh 10µM, JMJD2A Tudor 45µM, Sfp inh 18µM, G9a inh 35µM, BAZ2B block 28µM
COc1ccc(Cc2nnc(NS(=O)(=O)c3ccc(NC(C)=O)cc3)s2)cc1	none
COCCN1CCc2[nH]c(=S)[nH]c(=O)c2C1	Sfp inh 56µM, G9a inh 32µM, BAZ2B block inconclusive
O=S(=O)(c1ccc(Cl)s1)N1CCC(Cc2ccccc2)CC1	Sfp inh inconclusive
CCCCNC(=S)N/N=C/c1cccc(OCC)c1O	none (no result: G9a inh)
COCCSc1nnc(NC(=O)CSCc2ccccc2)s1	G9a inh 14µM
CCCCc1ccc(NC(=O)Cn2c(=O)c(N3CCCCC3)c(N)n(C)c2=O)cc1	none (no result: Sfp inh, G9a inh, BAZ2B block)
COc1ccc(C(=O)N(Cc2ccc(N(C)C)cc2)Cc2ccco2)cc1Cl	HP1b chromo inh inconclusive, JMJD2A Tudor 35µM, G9a inh inconclusive, BAZ2B block 20µM (no result: Sfp inh)
Cc1c(/C=N/Nc2ccc([N+](=O)[O-])cn2)c2ccccc2n1Cc1ccccc1	none
CC1(C)CC(NC(=O)c2cccc([N+](=O)[O-])c2)CC(C)(C)N1	none
O=C1CCN(Cc2ccccc2)C=C1c1ccc2ccccc2c1	JMJD2A Tudor 45µM (no result: Sfp inh, G9a inh, BAZ2B block)
Nc1cc(N)nc(SCC(=O)c2ccc3c(c2)NC(=O)CO3)n1	G9a inh 35µM
COc1ccc(C(=O)c2oc3ccccc3c2N)cc1	Sfp inh 79µM
CCc1ccc(O)c(N=Cc2cccc(C)c2O)c1	JMJD2A Tudor inconclusive, G9a inh 2.5µM
C=C(CO)C1Cc2cc(C(C)=O)ccc2O1 (stereo not drawn)	JMJD2A Tudor inconclusive, BAZ2B block 79.4µM
COCC(=O)Nc1nc2n(n1)C(c1ccccc1)CC(c1ccc(OC)cc1)N2 (stereo not drawn)	JMJD2A Tudor 56µM, G9a inh inconclusive, BAZ2B block inconclusive
Cc1ccc(-c2nc(NCc3ccco3)n(C(=O)c3ccco3)n2)cc1	none
N#Cc1c(N)n(-c2ccc(N)cc2)c2nc3ccccc3nc12	none
Cc1ccc(-c2csc(NC(=O)c3cccc(C)c3)c2C(=O)O)cc1	none (no result: Sfp inh, G9a inh, BAZ2B block)
CCc1ccc(NC(=O)N(CCCN2CCOCC2)Cc2cccs2)cc1	none
COc1ccc(C(CCN2CCOCC2)c2c(O)cc(OC)cc2OC)cc1 (stereo not drawn)	none
NC(=S)NN=C(c1ccc(Br)cc1)C1CC1	HP1b chromo inh inconclusive, JMJD2A Tudor 0.79µM (no result: Sfp inh, G9a inh, BAZ2B block)
CCCN1CCc2c(sc(NC(=S)NC(=O)c3ccccc3)c2C#N)C1	HP1b chromo inh inconclusive, JMJD2A Tudor inconclusive, Sfp inh 50µM, G9a inh 10µM, BAZ2B block inconclusive
COCCN(Cc1ccco1)C(=O)c1cc2c(=O)[nH]c3ccc(C)cc3c2s1	none (no result: Sfp inh)
CS(=O)(=O)N1CCN(c2ccccc2NC(=O)c2ccc([N+](=O)[O-])o2)CC1	HP1b chromo inh inconclusive, JMJD2A Tudor 3.2µM
O=C(CSc1ccccn1)N/N=C/c1ccccc1[N+](=O)[O-]	none
CC1=C(/C=C/C(C)=C/C=C/C(C)=C/CO)C(C)(C)CCC1	Sfp inh inconclusive (no result: G9a inh, BAZ2B block)
CCOC(=O)Cn1nc(C)c2c1CCCC2=O	none (no result: G9a inh)
COc1cccc(NC(=S)/C(=C(\[O-])c2cc(C)n(-c3ccccc3F)c2C)[n+]2ccc(N(C)C)cc2)c1	JMJD2A Tudor 25.1µM, G9a inh 35.5µM, BAZ2B block 39.8µM
CCCS(=O)(=O)c1c(S(=O)(=O)CCC)c2ccc(C(C)=O)cn2c1C(=O)OC	G9a inh 35.5µM
CCCc1cc(C(=O)OC)c(NC(=O)CCC(=O)O)s1	none
CCCCc1ccc(N2C(=O)[C@@H]3C(CC(N)=O)NC4(C(=O)Nc5ccc(F)cc54)[C@@H]3C2=O)cc1 (stereo partly drawn)	G9a inh 39.8µM
O=C1C2C3C=CC(C3)C2C(=O)N1c1ccccc1 (stereo not drawn)	none
COc1ccc(/C=C(\C#N)C(=O)Nc2cc(S(=O)(=O)N3CCOCC3)ccc2N2CCCC2)cc1	HP1b chromo inh inconclusive, JMJD2A Tudor inconclusive, Sfp inh 35.5µM, G9a inh 7.94µM, BAZ2B block inconclusive

Screens from PubChem.
